According to PubChem BioAssay (NCI):
This is part of a sample that, as a whole, favours compounds with a hit. Of some 83,000 tested, about 20% had one in any assay.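 Interpretation: 100, growth as untreated; towards 0, rising growth inhibition; 0, no net growth; 0 to -100, cell death. Compounds scoring below 10 were considered active.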 A number with no mark means an inactive call. Activity calls are given as the source filed them.

Assays:
Test in all cases: NCI-60 one-dose screen, 48 h (100 = growth as untreated, 0 = no growth, -100 = all killed)
Details in all cases: 10 µM unless noted
NCI-H23 lung = test system: NCI-H23 lung
NCI-H226 lung = test system: NCI-H226 lung
NCI-H322M lung = test system: NCI-H322M lung
HOP-62 NSCLC = test system: HOP-62 NSCLC
NCI-H460 lung = test system: NCI-H460 lung
NCI-H522 lung = test system: NCI-H522 lung
A549/ATCC NSCLC = test system: A549/ATCC NSCLC
786-0 renal = test system: 786-0 renal
COLO 205 colon = test system: COLO 205 colon
DU-145 prostate = test system: DU-145 prostate
K-562 leukemia = test system: K-562 leukemia
MALME-3M melanoma = test system: MALME-3M melanoma
MDA-MB-231 breast = test system: MDA-MB-231 breast
RXF 393 renal = test system: RXF 393 renal
SF-268 CNS = test system: SF-268 CNS
SF-295 CNS = test system: SF-295 CNS
SF-539 CNS = test system: SF-539 CNS
UACC-257 melanoma = test system: UACC-257 melanoma
M14 melanoma = test system: M14 melanoma
HCT-15 colon = test system: HCT-15 colon

SMILES	growth (NCI-H23 lung) [%]	growth (NCI-H226 lung) [%]	growth (NCI-H322M lung)	growth (HOP-62 NSCLC)	growth (NCI-H460 lung)	growth (NCI-H522 lung)	growth (A549/ATCC NSCLC)	growth (786-0 renal) [%]	growth (COLO 205 colon) [%]	growth (DU-145 prostate) [%]	growth (K-562 leukemia)	growth (MALME-3M melanoma)	growth (MDA-MB-231 breast)	growth (RXF 393 renal) [%]	growth (SF-268 CNS) [%]	growth (SF-295 CNS)	growth (SF-539 CNS) [%]	growth (UACC-257 melanoma) [%]	growth (M14 melanoma) [%]	growth (HCT-15 colon) [%]
O=C1/C(=C/c2ccc3cccc(Cl)c3n2)SC(=S)N1CCc1ccc(O)cc1	94.1	86.1	91.6%	86.7%	99.1%	54.9%	93.6%	94.2	107	101	86.2%	74.7%	79.9%	103	84.9	91.9%	86.9	100	90.8	86.1
O=C(CCc1nnc(Cn2ccnc2)o1)c1nc2ccccc2[nH]1	102	115	92.9%	102%	116%	98.4%	103%	105	119	108	101%	77.8%	89.7%	124	111	111%	100	114	105	100
CCCc1cccc(CCC)c1O	100	106	124%	106%	106%	89.9%	98.2%	110	116	120	104%	131%	125%	121	109	91.4%	118	93.3	–	107
N#CCNc1ccccc1N	86.6	101	82%	85.2%	101%	65.4%	92.2%	99	90.2	106	97.3%	96.2%	101%	110	102	106%	103	98.3	93.4	108
Cc1cc(=O)n2n1-c1ccc(Cl)cc1NC(=O)C2	109	93.9	85.6%	104%	112%	96.2%	100%	108	115	111	104%	103%	122%	104	109	98.2%	99	89	115	101
CCOC(=O)c1c2c(c(C)n1Cc1ccccc1)-c1nc(N)ncc1CC2	93.9	83.7	94.7%	82.4%	102%	96.7%	104%	92	131	120	94.2%	168%	79.3%	120	104	229%	103	144	111	99.4
COc1cc(C2CC(c3ccc(C)cc3)=NN2C(C)=O)ccc1Oc1ccnc2cc(Cl)ccc12 (centres undefined)	59.9	45.4	79.9%	16.4%	32.3%	41.4%	68.7%	21.9	99.2	74.8	93.3%	94.7%	35.7%	26.7	41.9	14.9%	23.1	102	106	90.7
CCCCCCCCSc1ncnc2c1ncn2CO	50.8	58.5	140%	82.7%	86.6%	66.4%	102%	85.5	104	90.9	73.7%	118%	98.2%	55.2	97.6	67.7%	86.3	81.6	97.7	97.1
ClC1=C(Cl)C(=C2C(Cl)=C(Cl)C(Cl)=C2Cl)C(Cl)=C1Cl	97.9	101	97.7%	90.1%	103%	79%	90.2%	103	103	106	87.1%	106%	110%	106	102	99.2%	104	92.3	102	106
Cc1cc(C)c2c(c1)N1OC(C2)C[C@H]1/C=C/c1ccccc1 (some centres undefined)	88.5	77.6	81.3%	111%	112%	84.7%	95.2%	102	111	117	88.2%	103%	101%	115	107	108%	111	113	104	88.7
CC1SC(c2c(Cl)cccc2Cl)N(NC(=O)c2[nH]c3ccc(F)cc3c2-c2ccccc2)C1=O (centres undefined)	48	58.5	4.84% (active)	-44.6% (active)	8.08% (active)	69%	-1.11% (active)	33.8	35.1	24.1	71.6%	1.97% (active)	0.445% (active)	26.5	44.3	6.65% (active)	71.5	93.9	62.8	65.1
OCc1nnn(-c2ccccc2)c1CO	112	114	118%	110%	116%	101%	110%	105	159	113	132%	122%	107%	104	105	115%	116	124	110	96.7
CCC[C@H](N[C@@H](C)C(=O)N1[C@H](C(=O)O)C[C@@H]2CCCC[C@@H]21)C(=O)OCC	94.2	105	103%	123%	116%	102%	91.4%	103	111	111	116%	94.2%	90.4%	114	105	111%	91.4	97.9	113	99.3
N#Cc1c(N)[nH]c(S)c1C#N	105	97.5	108%	100%	107%	97.4%	90.9%	107	120	112	100%	107%	99.3%	113	108	87.7%	97.9	99.9	100	100
Cc1cc2c(cc1[N+](=O)[O-])NC(CNC(C)C)CC2 (centres undefined)	93.9	93.6	113%	103%	107%	105%	104%	92.9	120	105	96.5%	117%	107%	117	95.1	102%	103	106	92	102
O=C1C(=O)c2ccc(Br)cc2-c2cc(Br)ccc21	42	88.6	91.2%	76.3%	78.8%	0.737% (active)	89.7%	50.9	119	68.4	4.69% (active)	70.4%	-23.4% (active)	26.1	22.4	78.1%	117	76.8	68	50.2
